Experimental data: PubChem BioAssay AID1159580 (chemical genetic matrix, 2015)
Out of some 5,500 compounds screened, about 2,000 (36%) were called active. Inconclusive results (about 18%) are left out. Rule as the data show it: active = normalized growth mostly below about 0.91 (no sharp cut-off); inconclusive = no clear call, values can overlap the other calls; inactive = mostly above about 0.92. This is one part of the list.

Experiment: chemical genetic growth profiling, strain panel (AID 1159580);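 also: tested at 20 µM; growth read once vehicle control cultures reached saturation at 30 °C; 1 = growth at the plate median or of vehicle wells; lower values mean less growth of the strain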
Settings: S. cerevisiae deletion strains, growth OD

Measured: normalized growth

CN1CCC2(CCN3CCc4c(oc5ccccc45)C3C2)N(C)C1=O (stereo not drawn)
inactive: locus YAL013W, strain DEP1, hits give low values 1.02 | locus YAL040C, strain CLN3, hits give low values 1 | locus YCL061C, strain MRC1 (second series), hits give low values 1 | locus YDR150W, strain NUM1, hits give low values 0.996 | locus YDR363W, strain ESC2, hits give low values 1.02 | locus YER002W, strain NOP16, hits give low values 1.01 | locus YMR263W, strain SAP30, hits give low values 1 | locus YNL153C, strain GIM3, hits give low values 1 | locus YNL175C, strain NOP13, hits give low values 1 | locus YNL197C, strain WHI3, hits give low values 1.01 | locus YNL224C, strain SQS1, hits give low values 1.01 | locus YOR083W, strain WHI5 (second series), hits give low values 1.02 | locus YPL055C, strain LGE1, hits give low values 1
